Results filed as inconclusive are left out. Active and inactive are the calls of the source. The call rests on the fitted dose curve; in most records, active means well fitted inhibition curve with a large enough effect; inconclusive means small, poorly fitted or top-dose-only effect; inactive means no such curve, though single readings can be large or run the other way.
Potency means the concentration at half of the fitted maximal effect.

The test in a line: InCell qHTS Assay for Inhibitors of the mTORC1 Signaling Pathway in MEF (Tsc2-/-, p53-/-) Cells: Hit Validation.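 Further: phospho-S6 Ser235/236 signal normalized to propidium iodide cell count per well; nearly all actives have a fitted effect of over 75% in size.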 The note with it: phospho-rpS6 immunofluorescence, 24 h; activity change, negative = inhibition: at 38.3 µM (top of the series).
On to `COc1ccc(/C=C/C(=O)Nc2ccc3nc(N4CCC(C)CC4)cc(C)c3c2)cc1OC`, for which the activity change, negative = inhibition was -100%.

As for `CC(C)CCNC(=O)C(=O)Nc1c2c(nn1-c1ccc(Cl)cc1)CSC2`, the Potency was 18.5 µM (active). For `COc1cc(OC)c(NS(=O)(=O)c2ccc3c(c2)CCCN3C(C)=O)cc1Cl`, the activity change, negative = inhibition is -100%. Same read-out and setting: next, `CCCCN1C(=O)C(O)(CC(=O)c2ccc(CC)cc2)c2cc(Br)ccc21` (configuration not stated): -23.7%. Same read-out and setting: next, `Cc1c(C(=O)OC2CCCCC2)[nH]c2c1C(=O)CC(c1ccccc1Cl)C2` (configuration not stated): -100%. For the molecule `COc1cc2nc(Nc3ccc(C)c(C)c3)nc(N)c2cc1OC`, the activity change, negative = inhibition was -100%. The same measure, in the same setting: next, `COc1ccc(NC(=O)Cn2c(=O)n(-c3ccccc3)c(=O)c3ccc(C(=O)NCc4ccc5c(c4)OCO5)cc32)cc1`: -21.2%. On the same count and under the same terms, the same measure for `COc1ccc(C(=O)Nc2ccc(OCc3cc(=O)n4ccccc4n3)cc2)cc1`: -100%; for `CCC1=Nc2cc(C(=O)NC3CCC(C)CC3)ccc2Sc2ccc(C)cc21` (configuration not stated): -100%. With `Cc1cccc(-n2nnnc2S(C)(=O)=O)c1`, the Potency is 3.29 µM (active). As to `CC(C)(C)c1ccc(-c2nc(S(=O)(=O)c3ccccc3)c(N3CCOCC3)o2)cc1`, the activity change, negative = inhibition is -100%.

`CCN1CCC(N(Cc2ccc(F)cc2)C(=O)Nc2ccc(C)c(F)c2)CC1`: the activity change, negative = inhibition is -100%. On the same count and under the same terms, next, `CCc1ccc(NC(=O)C2CCCN(S(=O)(=O)c3cccc4cccnc34)C2)cc1` (configuration not stated): -100%. Consider `CCC(C)NC(=O)c1sc2nc(C)c(C(=O)Nc3ccc(C)cc3C)c(-c3ccc(Cl)cc3)c2c1N` (configuration not stated), for which the activity change, negative = inhibition is -100%. Regarding `C=CCc1c(C)nc2nc(SCC(=O)Nc3ccc(C)c(C)c3)nn2c1C`, the Potency was 9.27 µM (active). Turning to `CCOc1cc(C2CC(=O)Nc3cc4c(cc32)OCCO4)ccc1O` (configuration not stated), the activity change, negative = inhibition was -100%. For the molecule `Cc1cc(Cl)ccc1NC(=O)CN1C(=O)C(=O)c2ccccc21`, the activity change, negative = inhibition is -16%. Same read-out and setting: next, `CCC(C)n1c(SCc2c(F)cccc2Cl)nc2ccsc2c1=O` (configuration not stated): -100%; `CCOC(=O)c1cnc2ccc(C)cc2c1Nc1ccc(N(CC)CC)cc1`: -100%. On the same count and under the same terms, next, `COc1ccc(N2CCN(C(=O)C3CCCN(S(=O)(=O)c4ccc5c(c4)CCCN5C(C)=O)C3)CC2)cc1` (configuration not stated): -100%. Take `O=C(NCCSc1c(-c2ccc(F)cc2)[nH]c2ccccc12)c1ccc(S(=O)(=O)N2CCOCC2)cc1`: the activity change, negative = inhibition is -100%. The same measure, in the same setting: next, `COc1ccc(-c2noc(CSc3nc(N)cc(=O)[nH]3)n2)cc1`: -100%; `Cc1cccc(CN2CCc3nc(N4CCN(c5ccccn5)CC4)ncc3C2)c1`: -100%.

As to `CCN(CC)CCOC(=O)c1ccc(NC(=O)c2nn(-c3ccc(C)cc3)c(=O)c3c2c2ccccc2n3C)cc1`, the Potency is 3.29 µM (active). As for `COCCCNc1ncnc2c1cnn2-c1ccc(F)cc1`, the activity change, negative = inhibition is -100%. Still for that read-out and setting: the same measure for `CCOc1ccccc1NC(=O)Cn1nnc(C(=O)NCc2cccs2)c1N`: -100%; for `CCOC(=O)c1cnc2c(ccc3ccccc32)c1Nc1ccc(OC)cc1OC`: -100%; for `CCN(C(=O)C(NS(=O)(=O)c1ccc(Br)s1)c1ccccc1)c1ccc(C)c(C)c1` (configuration not stated): -15.2%.

On to `COc1ccc(N(C)C(=O)c2cc(S(=O)(=O)N3CCc4ccccc43)cn2C)c(OC)c1`, for which the activity change, negative = inhibition is -100%. Take `CCS(=O)(=O)c1ncc(Cl)c(C(=O)N(Cc2ccccc2)c2ccc(OC)cc2)n1`: the Potency is 2.93 µM (active). As for `Cc1ccccc1NC(=O)Cn1cc(C(=O)c2cccs2)c2ccccc21`, the activity change, negative = inhibition was -100%.

As to `O=C(c1ccc(CS(=O)c2ccccc2Cl)o1)N1CCN(c2cccc(Cl)c2)CC1` (configuration not stated), the activity change, negative = inhibition is -100%.

In the case of `Cc1cccc(N(C)S(=O)(=O)c2ccc(-c3cc(C)no3)s2)c1`, the activity change, negative = inhibition was -9.17%.

Regarding `CCOC(=O)C1CCN(C(=O)CSc2c3c(nc4ccc(Cl)cc24)CCCC3)CC1`, the activity change, negative = inhibition was -100%.

Consider `O=C(Nc1ccc(-c2cc(C(F)(F)F)nn2-c2ccccc2)cc1)c1cccc(F)c1`, for which the activity change, negative = inhibition is -100%. The same measure, in the same setting: next, `CCOC(=O)N1CCN(Cc2nc3cc(NC(=O)CC(C)C)ccc3n2C(C)C)CC1`: -100%; `CCOC(=O)N1CCN(Cc2nc3cc(NC(=O)C(C)C)ccc3n2C(C)C)CC1`: -100%.

These data come from PubChem BioAssay AID651791 (National Center for Advancing Translational Sciences (NCATS), 2012).
